Rab9 promoter act = qHTS Assay for Rab9 Promoter Activators; Huh7 Rab9 promoter-luciferase reporter, luminescence, 24 h; Potency, µM (titrated, usually from 9.22 µM), for inactives: at the top dose activation, negative = inhibition, hits mostly activators; actives 2.8% (n = 320,000); AID 485297, 2010; further: % of control where 0% means no effect; nearly all actives have a fitted effect of over 60% in size
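Promoter activation is measured as luciferase luminescence in Huh7 cells stably transfected with a Rab9 promoter–luciferase construct, following 24 h compound exposure at 37 °C and 10 min reagent incubation at ambient temperature.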
ELG1 genotoxic = qHTS screen for small molecules that induce genotoxicity in human embryonic kidney (HEK293T) cells expressing luciferase-tagged ELG1. actives 1.3% (n = 330,000). Potency, µM (top dose mostly 46 µM), without a hit: at the top dose activity change, positive = activation, most hits filed as activators. AID 504466, 2011. HEK293T ELG1-luciferase reporter, luminescence, 16 h; further: % of control where 0% means no effect; nearly all actives have a fitted effect of over 60% in size
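DMSO vehicle served as control against compound-treated ELG1-luciferase HEK293T cells; exposure lasted 16 hr at 37 °C and 5% CO2, followed by ONE-Glo luminescence detection after 30 min.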
SMN2 splice enh = qHTS Assay for Enhancers of SMN2 Splice Variant Expression. Potency, µM (series often up to 46.1 µM), inactives show top-dose activity change, positive = activation, hits mostly activators. AID 1458, 2008. HEK293 SMN2-luciferase splicing reporter, luminescence, 30-36 h. actives 2.8% (n = 210,000); further: % of control where 0% means no effect; nearly all actives have a fitted effect of over 55% in size
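HEK293 cells carry an SMN2 […]–luciferase reporter in which exon 7 inclusion puts luciferase in frame. Cells were plated 10-12 h before compound addition, then incubated 30-36 h at 37C. ONE-Glo luminescence was read; sodium butyrate at 4.5 mM final served as control.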
NPC1 promoter act = qHTS Assay for NPC1 Promoter Activators; actives 2.4% (n = 320,000); AID 485313, 2010; Huh7 NPC1 promoter luciferase reporter, 24 h; Potency, µM (doses to about 9.22 µM), without a hit: at the top dose activation, most hits filed as activators; further: % of control where 0% means no effect; nearly all actives have a fitted effect of over 60% in size
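Luciferase expression driven by the NPC1 promoter was measured in stably transfected Huh7 cells after a 24 h compound incubation, using a luciferase reagent and a luminescence read.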
ELG1 DNA repair = qHTS screen for small molecules that inhibit ELG1-dependent DNA repair in human embryonic kidney (HEK293T) cells expressing luciferase-tagged ELG1 | Potency, µM (top dose mostly 46.1 µM), for inactives: at the highest dose activity change, negative = inhibition, actives largely listed as inhibitors | AID 504467, 2011 | actives 2.3% (n = 330,000) | HEK293T ELG1-luciferase reporter, luminescence, 16 h; DNA damage induced by 5-fluorouridine; further: on the % scale 0 is the no-effect control and ±100 the full control effect; nearly all actives have a fitted effect of over 55% in size
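Quantitative HTS, concentration-response format. 2,000 cells/well co-treated with 5-fluorouridine and compound, 16 hr in 5% CO2 at 37 °C; ONE-Glo luminescence read after 30 min.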
FLuc counter = qHTS profiling assay for firefly luciferase inhibitor/activator using purifed enzyme and Km concentrations of substrates (counterscreen for miR-21 project); Luciferin 4-monooxygenase (Photinus pyralis), P08659; AID 588342, 2011; purified FLuc, Km substrates, luminescence inhibition; actives 6.9% (n = 360,000); Potency, µM (highest dose often 57.5 µM), for the others: at the highest dose activity change, negative = inhibition, usual class: inhibitors;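 further: plate controls were vehicle for no effect and reference inhibitor for full effect; nearly all actives have a fitted effect of over 55% in size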
Target sequence (P08659 whole entry, looked up): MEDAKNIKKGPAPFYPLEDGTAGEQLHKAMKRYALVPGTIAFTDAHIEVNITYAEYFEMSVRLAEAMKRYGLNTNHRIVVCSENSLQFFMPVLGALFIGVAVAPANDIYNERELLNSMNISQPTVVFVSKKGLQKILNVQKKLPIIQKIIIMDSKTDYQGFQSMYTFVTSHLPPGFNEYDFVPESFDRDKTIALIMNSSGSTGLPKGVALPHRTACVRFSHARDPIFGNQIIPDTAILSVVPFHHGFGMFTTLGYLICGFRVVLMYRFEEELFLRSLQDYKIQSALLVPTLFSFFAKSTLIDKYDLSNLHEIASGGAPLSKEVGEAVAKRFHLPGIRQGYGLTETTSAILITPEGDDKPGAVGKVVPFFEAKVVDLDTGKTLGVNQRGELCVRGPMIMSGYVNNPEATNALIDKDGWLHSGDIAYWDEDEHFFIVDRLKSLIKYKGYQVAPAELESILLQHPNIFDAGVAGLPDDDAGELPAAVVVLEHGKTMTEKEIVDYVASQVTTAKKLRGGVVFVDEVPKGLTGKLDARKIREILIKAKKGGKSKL
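Purified P. pyralis luciferase (10nM final) with 10uM D-luciferin and 10uM ATP (Km levels) in 50mM Tris acetate pH 7.5, 10mM Mg acetate, 0.01% Tween-20, 0.05% BSA; qHTS 6-point titration, ~60 µM downward; luminescence read.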
Numbers without * were called inactive; u = inconclusive; x = not tested or not shown; [ ] = another dose, or the depositor's remark. Rows were chosen to be rich in hits. Some 9.3% of all compounds tested hit in one or more screens of this group. The call rests on the fitted dose curve; in most records, active means well fitted curve in the direction sought with a large enough effect; inconclusive means small, poorly fitted or top-dose-only effect, or another doubt; inactive means no such curve, though single readings can be large; an effect the other way counts as inactive or inconclusive. Potency means the concentration at half of the fitted maximal effect.

SMILES	Rab9 promoter act	ELG1 genotoxic	SMN2 splice enh	NPC1 promoter act	ELG1 DNA repair	FLuc counter
COc1cccc(N(C(=O)c2nc3nccc(C)n3n2)c2nc3ccccc3s2)c1	2µM*	u	10µM*	u	u	10.7µM*
COCc1ccccc1C1=CC(=O)C[C@H](c2ccc(F)cc2)C1	-5.2%	5.9%	x	0.6%	-13.1%	-1.1%
O=C(/C=C/c1cccs1)Nc1nc(-c2ccccc2)cs1	17.5%	18.9%	-4.1%	18.1%	u	6.75µM*
COc1cc(NC(=S)NC(=O)c2ccccc2C)ccc1NC(=O)c1cccs1	-3.5%	-1.0%	-0.8%	0.4%	13µM*	-0.6%
Cc1ccc2c(CC(=O)N3CCc4ccccc43)coc2c1	3.98µM*	u	14.1µM*	3.55µM*	u	4.26µM*
O=C(NNC(=O)c1ccccc1F)c1ccco1	17.8%	-6.3%	x	17.0%	u	-14.1%
CCCCSc1nnc(NC(=O)CCc2ccccc2)s1	-0.1%	-1.6%	5.0%	-0.4%	-4.7%	-0.8%
Fc1ccc(OCc2nc(-c3cccs3)no2)cc1	2.51µM*	u	u	3.16µM*	u	10.7µM*
COc1ccc(-c2nnc(SCC(=O)Nc3cccc(Cl)c3)o2)cc1	2µM*	u	12.6µM*	u	u	0.7%
O=C(O)c1cccc(NC(=O)c2cn(-c3ccccc3)nc2-c2ccncc2)c1	-3.0%	-4.0%	-3.2%	-0.6%	11.4%	16.9µM*
COc1cc2c(cc1OC)CN(C(=O)c1ccc(N3CCCC3)c([N+](=O)[O-])c1)CC2	-3.6%	16.0%	x	-7.8%	u	-4.9%
CCOC(=O)c1[nH]cnc1N=Nc1c(O)ccc2ccccc12	-23.8%	u	-96.4%	-8.4%	13.5%	u
COc1ccc(S(=O)(=O)n2cnc3cc(C)c(C)cc32)cc1	2.6%	-1.1%	-28.2%	1.8%	13µM*	-2.8%
Oc1cccc(/C=C/c2ccc3cccc(O)c3n2)c1	13.3%	u	x	u	u	1.51µM*
CC(=O)n1cc(/C=N/NC(=O)c2ccccc2O)c2ccccc21	u	11.5%	x	27.8%	29.4%	9.53µM*
Nc1ccc2nc(CCCO)[nH]c2c1	-5.8%	2.8%	x	-5.0%	-5.5%	0.9%
CCOc1ccc(NC(=O)c2ccc(NCC(=O)N3CCCCCC3)cc2)cc1	9.0%	-7.1%	-3.6%	26.2%	u	10.7µM*
Cc1ccccc1Cn1ccc(NC(=O)c2cc3ncc(Br)cn3n2)n1	-2.2%	-0.4%	1.8%	-1.5%	u	10.7µM*
CCOc1cnc(-c2ccccc2F)o1	-2.8%	7.8%	18.9%	0.2%	22.4%	16.9µM*
CCc1ccc(OCC(=O)N2c3ccccc3CCc3ccccc32)cc1	-0.6%	-5.2%	x	1.0%	-15.5%	-2.1%
COc1ccc(OCC(O)Cn2c(N)nc3c2c(=O)[nH]c(=O)n3C)cc1 (configuration not stated)	1.4%	0.9%	x	1.2%	2.8%	-2.0%
O=[N+]([O-])c1ccc(/C=N/NC(=S)Nc2ccccc2F)o1	-1.1%	7.3%	5.2%	0.5%	u	u
CCCn1c(N)c(C(=O)COc2ccc(Br)cc2F)c(=O)n(C)c1=O	6.7%	-14.4%	-32.0%	-5.7%	u	-2.4%
O=C(CCc1nnc(C2(c3ccc(Cl)cc3)CCC2)o1)NC1CC1	14.4%	-0.3%	x	-1.4%	-16.3%	-15.0%
Cc1ccc(NC(=O)c2ccc(NCCCN3CCOCC3)c([N+](=O)[O-])c2)cc1Cl	-2.6%	-5.5%	-34.1%	0.0%	18.4µM*	u
SMILES	Rab9 promoter act	ELG1 genotoxic	SMN2 splice enh	NPC1 promoter act	ELG1 DNA repair	FLuc counter
CCCC(=O)NC(C)c1nc2ccccc2n1Cc1ccccc1 (configuration not stated)	x	x	-2.2%	x	x	0.9%
O=C(CNC(=O)c1cccs1)N/N=C/c1c(F)cccc1Cl	16.3%	u	x	13.2%	u	21.3µM*
O=C(C1CCN(S(=O)(=O)c2ccc(Cl)cc2)CC1)N1CCCC1	-2.0%	-0.1%	x	-2.2%	10.6%	-0.8%
COc1ccc(-n2sc3ccc(F)cc3c2=O)cc1	3.55µM*	5.3%	x	u	u	u
COc1ccc(CNC(=O)c2ccc(Cn3cc(Br)cn3)o2)cc1	17.5%	-2.0%	x	0.6%	-9.9%	0.5%
Cc1ccc(S(=O)(=O)CC(=O)Nc2ccc3nc(C)sc3c2)cc1	-1.6%	-1.0%[9.26 µM]	x	-0.8%	3.5%	1.1%
Cc1ccc(CNC(=O)CNC(=O)[C@@H]2Cc3ccccc3CN2C(=O)OC(C)(C)C)cc1	10.0%	-1.8%	x	2.8%	0.2%	2.0%
CCN(CC(=O)Nc1ccc(NC(C)=O)cc1)C(=O)c1ccc(C(=O)c2ccccc2)cc1	0.6%	-1.1%	x	5.1%	-5.4%	-0.4%
CC(C)(C)N1C(=O)c2ccc(C(=O)Nc3ccc(C(=O)O)cc3)cc2C1=O	5.8%	-0.6%	x	6.7%	2.8%	10.7µM*
CCc1ccc(-c2nc(CS(=O)CC(=O)O)c(C)o2)cc1 (configuration not stated)	u	u	x	24.4%	u	21.3µM*
CNC/C(Cl)=N/S(=O)(=O)c1ccc(C)cc1	x	x	-10.1%[9.22 µM]	x	x	x
Cn1cccc1/C=C1\CC(C(C)(C)C)C/C(=C\c2cccn2C)C1=O (configuration not stated)	-18.9%	-13.5%	-27.6%	-22.5%	u	-0.6%
CCCCOc1ccc(CNC(=O)Cn2ncn3c(cc4cc(F)ccc43)c2=O)cc1	x	x	2.8%	x	x	-0.8%
N#CC(=C1CCCC1)c1nc(-c2ccccc2)cs1	u	u	15.8µM*	3.16µM*	u	1.35µM*
COc1ccc2c(c1)c(C(=O)N/N=C/c1cn(C)c3ccccc13)c(C)n2C	1.1%	-3.1%	x	3.1%	-3.0%	u
COc1ccc(-n2nc(C(=O)NCC(=O)NC(C)C)c3ccccc3c2=O)cc1Cl	3.1%	-5.8%	x	-1.8%	u	-3.5%
O=C(NN=C1CCCCCC1)C(=O)Nc1cccc(Br)c1	22.6%	17.2%	-1.9%[1.84 µM]	18.0%	u	6.01µM*
S=C1NC[C@H](c2ccccc2)N1CC1CCCCC1	-0.7%	-4.9%	x	1.4%	-13.3%	1.4%
O=C(O)c1ccccc1-n1c2ccccc2c2ccccc21	-5.1%	-0.2%	x	-3.6%	2.8%	3.1%
COc1cccc(NC(=O)CN(C)CC(=O)Nc2ccc3c(c2)OCO3)c1	x	0.2%	x	x	-6.7%	x
COc1ccc(CN2C(=O)c3ccccc3C(/C=N\OCc3ccc(F)cc3)C2=O)cc1 (configuration not stated)	3.0%	-7.2%	-52.1%	-2.4%	12.3%	21.3µM*
Cc1cc(C(=O)Nc2ccc(OCc3ccccc3)cc2)c(C)o1	u	u	u	u	u	16.9µM*

Bioassay records (PubChem)
